Laboratory results as given in paper PMC13494018.
Values without a mark were called inactive. No rule for the calls is given here.

B1: design_607_777643b9-bd23-49d1-80ae-2b1434974efa_1383_dldesign_0_cycle1_af2pred (protein)
chain: DGEEFLKKLKERGELIKKKYPVAAEEITKITDEAVKVAQKGIEDPEKFEEYKKEATDLLHKAREIGAEKEVEAKL
B2: design_608_fd41b8f9-4da9-4c78-93ec-aaa316ed4933_3_dldesign_0_cycle1_af2pred (protein)
chain: GMEEESKAYKEALDKLSELGKEAEKAAKKGNEEVRKKLLKLKEEAEKKLDEGFEKGKEAAKEAKKFIEEKLKEVKKLLKELE
B3: design_607_777643b9-bd23-49d1-80ae-2b1434974efa_2143_dldesign_0_cycle1_af2pred (protein)
chain: GMEEEEKRREELKKKAEELIKKAHEAYENSAEASVTNKEAAEIYREAAKLYKKAAEAYRSGEKVEEGEKYEEEAKAKEKEAKALLEK
B4: design_607_777643b9-bd23-49d1-80ae-2b1434974efa_1839_dldesign_0_cycle1_af2pred (protein)
chain: GMEAGKKALAEADKAGAAAIAAAKAGDVKAASAAAGEAYFYLAEAYVEFGPEADEEIKAKRQALLDALKKATAEAAA
B5: design_607_777643b9-bd23-49d1-80ae-2b1434974efa_2248_dldesign_0_cycle1_af2pred (protein)
chain: AAAEAAAKAKEAAKKAAAIAKEGIAKQEKAAKEGDAEKVREIAKEVRTKLAAEAKATPEGAKAYAAAAHDVYEAAAEYSQEAKKAK
B6: design_607_777643b9-bd23-49d1-80ae-2b1434974efa_1681_dldesign_0_cycle1_af2pred (protein)
chain: HMTPEQIAAAKATAAAAAALAANAATTTQAQITAVMDAAAAAMPEFADTFATLRATMLANYADKAGVAKGLAAVARMLAASAKAAE
B7: design_607_777643b9-bd23-49d1-80ae-2b1434974efa_2234_dldesign_0_cycle1_af2pred (protein)
chain: SAAVKAAAEKAIAAFEAVAKKAKKAAEEGAKPEEVEKLRKELEKARKAGKEVAKKAAADPELVKKLSNAAFEAYEAIAEAAFAA
B8: design_607_777643b9-bd23-49d1-80ae-2b1434974efa_1272_dldesign_0_cycle1_af2pred (protein)
chain: EEAFKEAGEKALEYAEKVLKLAKKEPEVLEKAEKGLELLKKGIETGDKDLLVKARSYFLQVASYASPEVAEVAEKAAEYIDEAYILLS
B9: design_607_777643b9-bd23-49d1-80ae-2b1434974efa_1467_dldesign_0_cycle1_af2pred (protein)
chain: AEERAKKVIKEAEELRKEAIALAEKYKENPEVRKLAVEAAHYALLAISAAKAGVKFLPYAEEYLKKAKELYEKGKALAEALEKEKEEK
B10: design_607_777643b9-bd23-49d1-80ae-2b1434974efa_2358_dldesign_0_cycle1_af2pred (protein)
chain: MEEEAKRILEEAEKKAKEAEAIAKSGKNTKEAEKLAREALKLVKENAPIIPKEEALKAAKKALEVLFEATEAAN
B11: design_607_777643b9-bd23-49d1-80ae-2b1434974efa_2342_dldesign_0_cycle1_af2pred (protein)
chain: SEAQKEGKAFSAMMKTASEKGKELSKKTGTPLAEMAKIVQDIADAYAKGPEEIKKVAKTPEAKELATAAYDTYEKTYKA
B12: design_607_777643b9-bd23-49d1-80ae-2b1434974efa_2300_dldesign_0_cycle1_af2pred (protein)
chain: GKKEEAKKYAEEAKKKIKELAKKAEKSTDEEEVKKLAEKARELAKKAIEYAKKELTPEEAAKVAKELSEAAHEAHEAAAIGLFNIRKK
B13: design_607_777643b9-bd23-49d1-80ae-2b1434974efa_1448_dldesign_0_cycle1_af2pred (protein)
chain: AAAEEARKAAITAAADTLAEADGDVYLAANELAKKVGPEAGKAILEKAKAARKEALAAIKEDPAAGAALAKRKGEEILKEAKELIEKA
B14: design_607_777643b9-bd23-49d1-80ae-2b1434974efa_1990_dldesign_0_cycle1_af2pred (protein)
chain: MKEIIKLESESLRKLVRVAREVAEADPSLKPLAEEAILAAADNPEEGAKKVEELAKASLKVEGGEEYAKKLKEVAEKLKEVEEIYK
B15: design_607_777643b9-bd23-49d1-80ae-2b1434974efa_2236_dldesign_0_cycle1_af2pred (protein)
chain: EAKKYAEKAEKLAKEAEESTDDYEKAKKYAEEARKYAKKAVAYAKANPEDKEAKELAKKAIEAAHKAQEALAEAKAN
B16: design_607_777643b9-bd23-49d1-80ae-2b1434974efa_1961_dldesign_0_cycle1_af2pred (protein)
chain: SEEEAKKKAEKAAEEAKKLAKEGAKFPEKAEELTEKAKEIAKELAKAGFPKLGSEAAAAAHEAQAEANLKKR
B17: design_607_777643b9-bd23-49d1-80ae-2b1434974efa_1562_dldesign_0_cycle1_af2pred (protein)
chain: GKELLEKIKKLSEEAVFATADDPEKGKEKLEEAKKLVKEAEKLPEAPKAKEALEKAEKVSKSIIEDIEKAK
B18: design_607_777643b9-bd23-49d1-80ae-2b1434974efa_1601_dldesign_0_cycle1_af2pred (protein)
chain: ASEEVKKQAEASSAAYREAKKVAKYVKANAADPKAAEIAKKANALIEEAMTGDAETAEKKTKEIAKLAKE
B19: design_607_777643b9-bd23-49d1-80ae-2b1434974efa_2469_dldesign_0_cycle1_af2pred (protein)
chain: KKITMEEQETLVNSSDDAAYYDVINTPEAAEKAKEAKATRDSLVAKWKAEDPEGGEKLKKVADHIYENSYKISKRILEEKKE
B20: design_607_777643b9-bd23-49d1-80ae-2b1434974efa_1637_dldesign_0_cycle1_af2pred (protein)
chain: MEKDEALVERAFEAGGELFEKYPEGSKIASAMIRAATIARKDPEAGLEYLRERGLELGEEVAEEATERFRKILEEL
B21: design_607_777643b9-bd23-49d1-80ae-2b1434974efa_1995_dldesign_0_cycle1_af2pred (protein)
chain: EKEKELKEEVKEAGKRAEERVSRRAAKATNQQQKEATKALADNAIASIRKLAEEKGKETGKEEEFKKLAEEAEKKISAIVEAV
B22: design_607_777643b9-bd23-49d1-80ae-2b1434974efa_1902_dldesign_0_cycle1_af2pred (protein)
chain: DVEKVAKEAIEKLEEYGKRVPELAPEAKKAIERVKRRKEEGEKNPKFAPASIEAIKDTAENLKKKAEKLEKA
B23: design_607_777643b9-bd23-49d1-80ae-2b1434974efa_1377_dldesign_0_cycle1_af2pred (protein)
chain: AEVAALVKKASEAMGEARFNANAAEKIPEEAEEYAKKAEEAIKAFRDALAQIRALAAEASPETLAAADRAEARLKELEKKVKEALKK
B24: design_608_fd41b8f9-4da9-4c78-93ec-aaa316ed4933_178_dldesign_0_cycle1_af2pred (protein)
chain: AATEEANKALLEAKEAIVDAYNEKYKLDPEEGKKLRKELLKKLAEAYASENAAEKLKEIKKEAKKLAEEYEKKN
B25: design_607_777643b9-bd23-49d1-80ae-2b1434974efa_2298_dldesign_0_cycle1_af2pred (protein)
chain: VTPEELAEAAKKKDELLDAAFAALQAAKTVEEVEAVAKEFLAKAEELGKDPRYAAAAESFKKILTRMKEAAVKAIK
B26: design_607_777643b9-bd23-49d1-80ae-2b1434974efa_2448_dldesign_0_cycle1_af2pred (protein)
chain: SAEEEAKKLLEEAKKLAEEAGKSKDPEEAEKLAREAIKLAEKAAKLGLKEEASKVAHLARENLAEAQYRYRKEKK
B27: design_607_777643b9-bd23-49d1-80ae-2b1434974efa_2486_dldesign_0_cycle1_af2pred (protein)
chain: AAEKEAAKAEAAKLVEEAADAAVEKGAEGVEAIIKELEKAAKAASPEARVYYEKAIRTAKSLAEDVKELEN
B28: design_607_777643b9-bd23-49d1-80ae-2b1434974efa_2023_dldesign_0_cycle1_af2pred (protein)
chain: SAEAAAVKAEVDALTAAAVAATPEEAAKLGSQAAALAYEAAAEYASLSAREKDPEKAAEYKALADALREAARAARDRVAAAIAAKLA
B29: design_608_fd41b8f9-4da9-4c78-93ec-aaa316ed4933_199_dldesign_0_cycle1_af2pred (protein)
chain: AEEYRKKAKELAEKAKKYVEKLKADPENAEEYYKKAVEYIHKLYELAAEAESEGHPEVAKEIRELARKIGEEAKKAYEEVKA
B30: design_607_777643b9-bd23-49d1-80ae-2b1434974efa_2258_dldesign_0_cycle1_af2pred (protein)
chain: AAVEEAKAALKKRYEKALKLAKEASEELYKEVVEKYKEYVAAAEAAKDPAEKVAALTAGNAFMYELIAEARSEIERKKEE
B31: design_607_777643b9-bd23-49d1-80ae-2b1434974efa_2272_dldesign_0_cycle1_af2pred (protein)
chain: NTQKAADKFSEAVRNLREAAKLGGEEVKEMAEKAILAAADDPEKGVEQAEKLLKYVKENVSEEVAKLVEEALKNFKEMAKLLN
B32: design_607_777643b9-bd23-49d1-80ae-2b1434974efa_1871_dldesign_0_cycle1_af2pred (protein)
chain: DMKEEAKKVAKEAKEVAKKVYELDPAKGSELSAKIHEAEALVKHPKFAEEGLKELKETLKKAKELLKKLE
B33: design_607_777643b9-bd23-49d1-80ae-2b1434974efa_1959_dldesign_0_cycle1_af2pred (protein)
chain: MEKAEEYLEEAKKALEKAEEYIAKAAADPANRAAYAAKAAQYAQEARILADGLELVDPSMKPEAEELRERARELIKKLAAVL
B34: design_607_777643b9-bd23-49d1-80ae-2b1434974efa_1699_dldesign_0_cycle1_af2pred (protein)
chain: SEKVEEVAKKEAEKIKEVAKKYGIEEEGKKAVERLKKKAEEAKKWKKPEIGAESVKTYGEGALKSVEILGKKKAA
B35: design_607_777643b9-bd23-49d1-80ae-2b1434974efa_2270_dldesign_0_cycle1_af2pred (protein)
chain: AAADATVDAAIAKLRALGKEYPEGADAFNQLADNLKKAAAKAKTPEAKIAAAKKAMATAEHILKTTKEAEERAKKRKEEEEK
B36: design_607_777643b9-bd23-49d1-80ae-2b1434974efa_2203_dldesign_0_cycle1_af2pred (protein)
chain: SAVEKEKEELKKEVEEAKKEAEKVIAGGTLEEGAKVADKAYQLAAEAASLGPEAEDIEKEAREVARRLREYGKERRA
B37: design_608_fd41b8f9-4da9-4c78-93ec-aaa316ed4933_71_dldesign_0_cycle1_af2pred (protein)
chain: AKEEKEKEIEKLKKKAERLAERAKKVAEEAEKAGFEEVAKKIKEKAKELEKAAESMKEDYEKGKKEASEKAGELSEVMAEAKYLLAKK
B38: design_608_fd41b8f9-4da9-4c78-93ec-aaa316ed4933_161_dldesign_0_cycle1_af2pred (protein)
chain: ITEEQKKVAEKLVERAEEVGKKAIEAGYPELGKKVLELAKETRKALEVSAEEAAKKAAELAQLKAEAEFEIKK

Biological target: VTCN1, Q7Z7D3
Sequence (Q7Z7D3 whole entry): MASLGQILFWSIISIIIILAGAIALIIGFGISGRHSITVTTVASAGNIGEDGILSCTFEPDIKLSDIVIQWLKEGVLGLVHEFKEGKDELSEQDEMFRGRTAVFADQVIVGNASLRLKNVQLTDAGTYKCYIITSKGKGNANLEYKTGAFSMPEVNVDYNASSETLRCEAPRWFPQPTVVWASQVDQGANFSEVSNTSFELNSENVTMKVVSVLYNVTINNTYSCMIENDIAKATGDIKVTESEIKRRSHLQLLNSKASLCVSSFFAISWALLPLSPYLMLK

Row | Binder | binding in a display sort
1 | B1 | not found
2 | B2 | not found
3 | B3 | not found
4 | B4 | not found
5 | B5 | not found
6 | B6 | not found
7 | B7 | not found
8 | B8 | not found
9 | B9 | not found
10 | B10 | not found
11 | B11 | not found
12 | B12 | not found
13 | B13 | not found
14 | B14 | not found
15 | B15 | not found
16 | B16 | not found
17 | B17 | not found
18 | B18 | not found
19 | B19 | not found

Row | Binder | binding in a display sort
20 | B20 | not found
21 | B21 | not found
22 | B22 | not found
23 | B23 | not found
24 | B24 | not found
25 | B25 | not found
26 | B26 | not found
27 | B27 | not found
28 | B28 | not found
29 | B29 | not found
30 | B30 | not found
31 | B31 | not found
32 | B32 | not found
33 | B33 | not found
34 | B34 | not found
35 | B35 | not found
36 | B36 | not found
37 | B37 | not found
38 | B38 | not found
